# Screening data: PubChem, National Center for Advancing Translational Sciences (NCATS)
# Shown are actives, neighbours in structure and some others; about 6% of the full set was active somewhere.
# D1 antag – human D1 dopamine receptor antagonism. P21728. HEK293 TREx D1 cells, calcium flux, dopamine EC80; stronger effect = lower value. activity change, negative = inhibition, % at 10 µM. 3.2% of 360,000 active. AID 504652; in the data active = activity change below about -30%; also: % is scaled to controls: 0 for no effect and ±100 for the full control effect
#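 After overnight tetracycline induction at 30 C, force-coupled D1 HEK293 cells took up a no-wash calcium dye at room temperature. Compounds were added and monitored 180 s, and the response to EC80 dopamine was then recorded.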
# DRD3 agonist – activates the human D3 dopamine receptor; AID 652048; P35462; 0.58% of 410,000 active; max activation, %; D3R DiscoveRx beta-arrestin cells, luminescence, 90 min; in the data active = max activation above about 30%; also: 0% is about no effect
# Target sequence (P35462 whole entry, looked up): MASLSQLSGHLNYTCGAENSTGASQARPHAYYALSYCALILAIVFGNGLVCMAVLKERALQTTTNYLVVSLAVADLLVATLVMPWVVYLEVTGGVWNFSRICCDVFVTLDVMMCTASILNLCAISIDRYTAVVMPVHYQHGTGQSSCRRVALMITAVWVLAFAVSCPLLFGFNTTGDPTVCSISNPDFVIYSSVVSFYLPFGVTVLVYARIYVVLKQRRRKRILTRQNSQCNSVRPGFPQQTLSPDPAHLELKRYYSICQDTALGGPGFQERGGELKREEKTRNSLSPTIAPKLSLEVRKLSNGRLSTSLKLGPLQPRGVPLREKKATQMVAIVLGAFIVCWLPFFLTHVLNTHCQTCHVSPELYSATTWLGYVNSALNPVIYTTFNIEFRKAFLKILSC
#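 Agonist mode: compounds and dopamine controls were applied to plated cells for 90 min at 37 degrees C after an overnight attachment at 1500 cells/well. Luminescent read-out followed 30 - 60 minutes at room temperature with DiscoveRx detection reagent.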
# D3 antag – antagonists of human D3 dopamine receptor; P35462; D3R cells, DiscoveRx beta-arrestin luminescence, antagonist mode; stronger effect = lower value; max response, negative = inhibition, %; 2.5% of 360,000 active; in the data active = max response below about -50%; inconclusive = no clear call, values can overlap the other calls; also: % is scaled to controls: 0 for no effect and ±100 for the full control effect
#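 Cells expressing the human receptor were seeded at 1500 cells/well, incubated overnight at 37 degrees C in 5% CO2, then exposed to library compounds with dopamine controls for 90 minutes at 37 degrees C before luminescent detection.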
# D1 PAM – enhances dopamine response at the human D1 receptor; P21728; HEK293 TREx D1 cells, calcium flux, dopamine EC20 potentiation; potentiation, % at 10 µM; 0.036% of 360,000 active; AID 504651; in the data active = potentiation above about 30%; also: 0% is about no effect
# D1 agonist – human D1 receptor agonism. P21728. HEK293 T-REx D1 cells, calcium flux, agonist mode. activation, % at 2 µM. 1% of 360,000 active. AID 504660; in the data active = activation above about 30%; also: 0% is about no effect
#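 Tetracycline-induced HEK293 TREx D1 cells, force-coupled to calcium signalling, were dye-loaded with a no-wash calcium kit. Compound was pin-added after a 10 s baseline. Fluorescence was read kinetically at 1 cycle/s for 180 s, with calcium rises flagged as agonism.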
# Active calls of the source: *; u = inconclusive; x = no result shown; ! = not confirmed by another sample.
SMILES,D1 antag,DRD3 agonist,D3 antag,D1 PAM,D1 agonist
CCN(Cc1ccccc1)S(=O)(=O)c1ccc(C(=O)N(CCCN(C)C)c2nc3cc4c(cc3s2)OCCO4)cc1,-41*,1,u,-4,3
O=C(CCSCc1ccccc1Cl)NCc1ccc(F)cc1Cl,-19,1,x,-1,68*
CC1Cc2ccccc2N1S(=O)(=O)c1cccs1 (configuration not stated),1,13,-110*,0,1
O=C(Cn1c(=O)n(Cc2ccco2)c(=O)c2sc3ccccc3c21)Nc1ccccc1C(F)(F)F,5,-7,x,-3,2
O=C(Nc1cccc(-n2cnnn2)c1)c1ccco1,-57*,-2,-24,-4,3
O=c1c2sc3ccccc3c2n(Cc2ccc(F)cc2)c(=O)n1Cc1ccccc1,32,-11,x,3,4
COc1ccccc1-c1nnc(C2CCN(C(=O)c3cccc(Cl)c3)CC2)o1,-6,6,x,4,1
CCOC(=O)N1CCN(C(=O)CN(Cc2ccccc2)S(C)(=O)=O)CC1,-8,7,-20,-5,2
O=c1/c(=C/c2ccco2)sc2n1CN(c1cccc(Br)c1)CN=2,-13,1,-61*,0,-1
O=C(COC(=O)CCCNC(=O)c1ccc(Cl)cc1)NCc1ccccc1Cl,-10,1,-4,-6,77*
Cc1ccc(S[C@@H](CCN2CC[C@H](C)CCC2=O)c2ccccc2)cc1,-4,-2,15,-8,4
COc1ccc(/C=N/OCC(=O)Nc2cc(C)on2)cc1OC,2,30*,18,4,2
COc1cccc(C(=O)O[C@H]2[C@H](Cc3ccccc3)NS(=O)(=O)[C@H]3C[C@@H]4C=C[C@]23O4)c1,x,-4,-52*,x,x
Cc1ccc(/C=C2/Sc3ccc(C(=O)N4CCN(c5ccccn5)CC4)cc3NC2=O)cc1,-46*,5,0,-4,4
Cc1ccc2c(c1)-c1c(ssc1=S)C(C)(C)N2C(=O)CSc1nncn1C,13,-2,-6,-1,1
Cc1[nH]c2ccccc2c1C(O)CN1CCN(c2cccc(C(F)(F)F)c2)CC1 (configuration not stated),-59*,-10,-74*,-15,31*
COCCn1nnnc1C(c1cccc(C(F)(F)F)c1)N1CCOCC1 (configuration not stated),-42*,6,0,-5,0
O=C(O)c1ccc(Cn2cnc3sc4c(c3c2=O)CCCC4)cc1,-29,6,-9,5,3
Cc1onc(-c2ccccc2)c1C(=O)N1CCCc2ccccc21,1,-2,-10,-2,2
O=C(Nc1ccccc1)Nc1ccc2c(c1)CCC2,-13,-5,-17,-1,13
Cc1ccc(C2CCN(C(=O)Nc3ccc(Cl)cc3)C2)cc1 (configuration not stated),-24,5,x,-7,5
CC1Cc2ccccc2N1S(=O)(=O)c1cccc(C(=O)NCc2ccncc2)c1 (configuration not stated),-54*,6,15,x,14
Cc1cccc(OCc2nnc(SCC(=O)Nc3ccc(C)cc3C)o2)c1,3,-13,x,0,-1
CCCCCCC(=O)N(O)C1CC(=O)N(Cc2ccccc2)C1=O (configuration not stated),-10,-1,-5,-5,-1
Cc1ccc(C(C)C)c(OCC(=O)Nc2ccc3c(c2)nc(CN2CCCC2)n3C)c1,-25,-12,-67*,-15,5
SMILES,D1 antag,DRD3 agonist,D3 antag,D1 PAM,D1 agonist
COC(=O)c1cc2occc2n1Cc1nc(-c2ccccc2)oc1C,15,5,x,5,11
CCOc1ccc(NC(=O)Cn2cc(C(=O)c3ccc(F)cc3)c(=O)c3cc4c(cc32)OCO4)cc1,-6,-13,x,-1,3
CCCCCCN1C=CC=C/C1=C/C=C(C#N)C#N,6,1,8,3,132*
COc1ccc(NC(=O)C(=O)NCC(c2cccnc2)N2CCc3ccccc3C2)cc1 (configuration not stated),-40*,0,x,-4,30
COc1ccc(C(=O)NCCSC2CCCCC2)cc1,-43*,-4,-2,-5,1
CCc1ccc(CN(Cc2cn[nH]c2-c2ccc(OC)cc2)C(=O)Nc2ccc(C)c(F)c2)cc1,1,10,x,-2,1
Cc1ccc(C)c(OCc2cc(C(=O)NC3CCN(Cc4ccccc4)CC3)no2)c1,-11,-27,-93*,-8,15
CCOC(=O)CN(Cc1ccccc1)C(C(=O)NC1CCCCC1)c1ccccc1 (configuration not stated),1,-12,x,0,0
COc1ccc2[nH]c3c(=O)n(CCCCC(=O)NCCN4CCCC4)c(=S)[nH]c3c2c1,-4,-33,-96*,-7,2
Cc1ccc(NC(=O)c2cc3ccccc3oc2=N)cc1,9,-9,15,3,4
O=C1C2CCCN2C(=O)N1CCCN1CCN(c2cccc(Br)c2)CC1 (configuration not stated),-27,-19,-78*,-16,10
CC(C)(C)C(=O)NC(NC(=O)C(C)(C)C)c1ccc([N+](=O)[O-])cc1,-32*,7,6,-2,0
COc1ccc(-c2cc(C)no2)cc1S(=O)(=O)NCc1cccs1,-13,-9,x,-2,2
O=C(COC(=O)Cc1n[nH]c(=O)c2ccccc12)NNC(=O)c1ccc(Cl)cc1,4,-26,-131*,-1,1
Cc1onc(-c2c(F)cccc2Cl)c1C(=O)c1ccccc1O,-41*,22,5,-11,9
O=C(CN1CCN(c2ccccc2F)CC1)c1ccc2cc[nH]c2c1,-26,-3,-63*,-8,5
COc1ccc(Nc2ccnc3ccccc23)cc1,-43*,-7,-21,-8,14
CCOc1ccc(CC(=O)Nc2ccc3nc(N4CCCCC4)cc(C)c3c2)cc1OCC,11,-20,x,0,2
Cc1ccc(C(c2cc(Cl)c3cccnc3c2O)N2CCN(C)CC2)cc1 (configuration not stated),-3,-31,-118*,-7,-1
COc1ccccc1N1C(=O)C2C(C(=O)c3ccccc3)=NN(c3ccc(C)cc3)C2C1=O (configuration not stated),11,-1,-10,1,150*
COc1ccc(/C=C/c2cc(C(=O)O)c3ccccc3n2)cc1,-33*,-12,-25,-4,0
COc1ccc([S+](=O)([O-])N2CCN([S+](=O)([O-])c3ccc4c(c3)OCCO4)CC2)c(OC)c1,-17,x,x,5,7
COc1cccc(CN2CCN(c3ncccn3)CC2)c1OC,9,11,-1,-3,0
CCOC(=O)C1CCCN(C(=O)c2cc3c(C)nc4ccccc4c3o2)C1 (configuration not stated),3,38*,39,-2,-4
